EPAC1 antagonist: blocks human EPAC1 exchange factor; EPAC1 GEF assay, Rap1b-BODIPY-GDP exchange fluorescence; 360,000 tested, 0.14% active; Potency, µM (doses to about 115 µM), for inactives: top-dose activity change, negative = inhibition, most hits filed as inhibitors; O95398;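 further: potency means the concentration at half of the fitted maximal effect; plate controls were vehicle for no effect and positive control for full effect; nearly all actives have a fitted effect of over 50% in size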
EPAC2 antag: EPAC2 (human) antagonism; Potency, µM (highest dose often 114 µM), for the others: top-dose activity, negative = inhibition, usual class: inhibitors; EPAC2 GEF exchange of Rap1B-BODIPY-GDP, fluorescence; AID 720708; 360,000 tested, 0.18% active; further: potency means the concentration at half of the fitted maximal effect; on the % scale 0 is the no-effect control and ±100 the full control effect; nearly all actives have a fitted effect of over 45% in size
EPAC1 agonist: activates human EPAC1 exchange factor. EPAC1 agonist qHTS, biochemical assay; response scale: 100% = response to 6.5 mM cAMP. Potency, µM (top dose mostly 154 µM), for inactives: top-dose activation, most hits filed as activators. 360,000 tested, 0.073% active; further: potency means the concentration at half of the fitted maximal effect; nearly all actives have a fitted effect of over 60% in size
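Read-out is the fluorescence drop as BODIPY-GDP leaves Rap1B (480 nm excitation, 540 nm emission), recorded every 5 minutes over 30 minutes. Reactions held 100 nM EPAC1, 250 nM Rap1B–BODIPY-GDP and 50 uM GDP, with 6.5 mM cAMP setting full activation.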
USP1-UAF1 inh: USP1/UAF1 (human) deubiquitinase inhibition. O94782. Potency, µM (highest dose often 57.1 µM), for the others: at the highest dose activity change, negative = inhibition, hits mostly inhibitors. recombinant USP1/UAF1, Ub-Rhodamine cleavage fluorescence. 390,000 tested, 0.23% active. AID 743255; further: potency means the concentration at half of the fitted maximal effect; on the % scale 0 is the no-effect control and ±100 the full control effect; nearly all actives have a fitted effect of over 60% in size
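Step one: compound is pinned into 1nM USP1/UAF1 in HEPES pH 7.8 buffer with TCEP. Step two: 15 min room-temperature incubation. Step three: Ub-Rho (150nM final) starts cleavage, tracked by fluorescence over six one-minute reads.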
Coupling enz: inhibits coupling enzyme system, counter-screen for aldolase hits; coupling enzyme system counterscreen, AmpLite Red fluorescence; activity change, negative = inhibition, % at 58.2 µM, hits read low; 290,000 tested, 0.67% active; AID 2472; in the data active means activity change below about -30%; further: on the % scale 0 is the no-effect control and ±100 the full control effect
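Activity here indicates interference with the coupling reaction, not aldolase inhibition. Compounds at 57.5 uM final met coupling enzymes for 10 min at RT; substrate and AmpLite Red detection followed, with a 525/598 nm fluorescence read after 20 min.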
EPAC2 agonist: agonists of human EPAC2 (RAPGEF4) | EPAC2 activation, biochemical qHTS; response scale: 100% = 6.5 mM cAMP response | Potency, µM (titrated, usually from 154 µM), for the others: at the top dose activation, usual class: activators | 360,000 tested, 0.079% active; further: potency means the concentration at half of the fitted maximal effect; nearly all actives have a fitted effect of over 50% in size
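Guanine nucleotide exchange by EPAC2 is measured as reduced fluorescence of BODIPY-GDP once it is released from 250 nM Rap1B. Plates are read kinetically for 30 min at room temperature; results are scaled to 6.5 mM cAMP.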
Starred values were filed as active, the others as inactive; ? = inconclusive; nt = no result shown; [ ] = dose if it differs, or a comment. An excerpt weighted towards active compounds, which were near 0.87% of everything screened. Unless noted, the call rests on the fitted dose curve; in most records, active means well fitted curve in the direction sought with a large enough effect; inconclusive means small, poorly fitted or top-dose-only effect, or another doubt; inactive means no such curve, though single readings can be large; an effect the other way counts as inactive or inconclusive.

SMILES | EPAC1 antagonist | EPAC2 antag | EPAC1 agonist | USP1-UAF1 inh | Coupling enz | EPAC2 agonist
CNc1ccc(Br)cc(C(=O)/C=C/c2ccc(OC)cc2OC)c1=O | -26% | -6% | -15% | -17% | -39* | -1%
CCCC(=O)NC(c1ccc(C(C)C)cc1)c1ccc2cccnc2c1O (stereo not given) | -7% | 0% | 9% | -13% | 0 | -4%
Cc1ccc(CNC(=O)c2cccc3c2C(=O)c2ccc(N4CCCCC4)cc2S3(=O)=O)cc1 | 320% | 309% | 10µM* | 321% | nt | 56µM*
O=[N+]([O-])c1cc([N+](=O)[O-])c(N2CCOCC2)cc1NCc1ccccc1 | 9% | 0% | 7% | -19% | 2 | 8%
CC1(C)CC(=O)C=C(c2ccc(-c3cccc4c3sc3ccccc34)cc2)C1=O | 1% | -6% | -16% | -13% | nt | 17%
CCOC(=O)c1cccc(NC(=O)C2CCN(S(=O)(=O)c3c(C)noc3/C=C/c3ccc(C)cc3)CC2)c1 | nt | nt | nt | -23% | nt | nt
CN(CCO)c1nc(N)c2c(N)nc3c(c2c1C#N)CC(=O)N3C1CCCC1 | nt | nt | nt | nt | -38* | nt
CC(=O)Nc1ccc(N2CCCC2)cc1 | 5% | -5% | -6% | -7% | -32* | 6%
CC(C)C1=CC(=Nc2ccc(S(N)(=O)=O)cc2)C=C(C(C)C)C1=O | -5% | -10% | -4% | -7% | -43* | 3%
Clc1cccc(Cl)c1C1Nc2cccc3cccc(c23)N1 | ? | 56µM* | 7% | -9% | -3 | 10%
COc1ccc2[nH]c(=O)c(CNc3ccccc3OC)cc2c1 | ? | -8% | 15% | -20% | -34* | -1%
CCOc1cc2[nH]c(=S)n(CCc3ccc(OC)c(OC)c3)c(=O)c2cc1OCC | -7% | 2% | 9% | -11% | 10 | -1%
CCOC(=O)/C(=C/C=C1\Sc2cc(OCC)c(OCC)cc2N1CC)C(C)=O | 34% | 18% | ? | 22µM* | -3 | ?
Cc1ccc(S(=O)(=O)NC2=C(N3CCN(c4ccccc4F)CC3)C(=O)c3ccccc3C2=O)cc1 | -8% | -10% | -1% | -18% | -27 | -1%
COC(=O)CCC(=O)OC1(C)C(=O)C2=CN(CCc3ccccn3)C(c3ccc(OC)cc3)=CC2=C(Br)C1=O (stereo not given) | -4% | 38% | 23% | ? | -8 | 10%
CCOC(=O)NN1C(=O)c2ccccc2NC1(C)C | 17% | 3% | 6% | 5% | 2 | 11%
C=CCNS(=O)(=O)c1ccc2c(c1)n(C)c(=O)n2C | 0% | 0% | 5% | -3% | 3 | -5%
CCOc1cc(S(=O)(=O)N(CC)CC)ccc1Cl | -4% | 40µM* | 6% | -23% | 0 | 2%
O=C(CCc1ccc(S(=O)(=O)N2CCOCC2)cc1)N/N=C/c1ccc(O)c(O)c1O | -14% | 10% | -3% | -17% | -31* | 7%
CCOc1ccc(NC(=S)Nc2ccc3nsnc3c2)cc1 | -8% | 3% | 9% | 28µM* | -28 | 12%
O=C1C(=O)c2ccc(-c3ccccc3)cc2-c2ccccc21 | ? | -26% | -2% | 5µM* | -72* | 25%
CSCCC(NS(=O)(=O)c1ccc(C)cc1)C(=O)NC1CCCCC1 (stereo not given) | 5% | 14% | -5% | -19% | 2 | 3%
COc1ccccc1N(C)S(=O)(=O)c1ccc(C(=O)Nc2ccc3nc(C)sc3c2)cc1 | -21% | 0% | 4% | -14% | -2 | -5%
Cc1nnc2ccc(-c3ccc(NS(=O)(=O)c4ccccc4[N+](=O)[O-])cc3)nn12 | -17% | 0% | 5% | -13% | nt | 13%
COCCCNc1nc(NCc2cccc(Cl)c2)c2cnn(C)c2n1 | nt | nt | nt | -13% | nt | nt
SMILES | EPAC1 antagonist | EPAC2 antag | EPAC1 agonist | USP1-UAF1 inh | Coupling enz | EPAC2 agonist
CN(C)N1C(N)=C(C#N)C(c2cccs2)C2=C1CC(C)(C)CC2=O (stereo not given) | -17% | 1% | 1% | ? | -46* | 8%
Cc1cccc(C)c1-n1nnnc1C1(C)CCC(=O)N1CC(F)(F)F (stereo not given) | -23% | 7% | -3% | nt | nt | 8%
CC1CN(C(=O)CCC(=O)NCCc2ccccc2)c2ccccc2O1 (stereo not given) | -28% | -1% | 3% | -3% | 1 | -5%
COC(=O)c1cc(C)nc2c1C(=O)C(=O)C=C2N1CCOCC1 | 3.5µM* | ? | -9% | 1.3µM* | -79* | ?
CCCCC(CC)C(=O)Nc1ccc(Nc2ccccc2)cc1 (stereo not given) | 40% | -19% | 63µM* | -13% | -4 | -13%
Cc1ccccc1-c1cc2c(nn1)-c1ccccc1C2=O | -18% | -1% | 10% | 32µM* | -39* | -2%
Cc1c(C(=O)N2CCCC2)oc2c1-c1[nH]ncc1CC2 | -4% | 0% | 10% | -15% | -49* | 7%
CCC(=O)NC(c1ccc(C)cc1)c1ccc2cccnc2c1O (stereo not given) | -25% | 16µM* | -6% | -12% | 1 | -1%
Cc1ccc2[nH]c(CSc3nnc(NC(=O)COc4ccccc4Cl)s3)cc(=O)c2c1 | nt | nt | nt | -7% | nt | nt
CCOC(=O)c1c(C)[nH]c(C=Nc2ccccc2)c1O | nt | nt | nt | nt | -36* | nt
COC(=O)CC1(c2ccc(OC)cc2)C(=O)c2ccccc2C1=O | 6% | 45µM* | 6% | -5% | 0 | 4%
Nc1ccc2c(c1)C(=O)C(=O)c1ccccc1-2 | ? | 8.9µM* | -9% | 1.3µM* | 0 | -12%
CCOc1cc(CNc2ccc(N(C)C)cc2)cc(Br)c1OCC(=O)NC(C)(C)C | -15% | -20% | 14% | -20% | -37* | -3%
O=C(CN1CCOCC1)NNC(=O)c1ccc(Cl)cc1 | -10% | -7% | 13% | -5% | nt | 1%
CC(C)(C)C1=CC(=O)C(=O)C(C(C)(C)C)=C1 | -26% | -20%[57.1 µM] | -19% | -19% | -48* | -39%
O=C(CN1C(=O)C2(OCCO2)c2ccccc21)c1ccc(F)cc1 | -2% | -3% | 14% | 0% | -1 | 14%
O=C(Nc1cccc(Cl)c1)OCC#CCCl | nt | nt | nt | nt | -38* | nt
C#CCOCCOCCOCCNc1nc(N2CCN(C(=O)CCCCCCCCCCNC(=O)[C@H](CCCCN)n3cc(C)nn3)CC2)nc(N2CCN(C(=O)CCCCCCCCCCNC(=O)[C@H](CCCN=C(N)N)n3cc(C[C@@H](C)CC)nn3)CC2)n1 | 50µM* | -21% | 5% | ? | nt | 19%
O=C(N/N=C/C1CCCCC1)c1ccccc1-n1cccc1 | -12% | -6% | 9% | -12% | nt | 7%
Cc1cc(C=C2C(=O)c3ccccc3C2=O)c(C)n1-c1ccc(Cl)cc1 | 0% | 79µM* | -8% | -9% | -3 | -176%
CC1(OC(=O)CCc2ccccc2)C(=O)C=C2C=C(c3ccc(C#N)cc3)N(CC3CC3)C=C2C1=O (stereo not given) | -13% | 7% | -10% | ? | -13 | 7%

Screening results from PubChem.
